Bioassay records as filed in PubChem.
This excerpt belongs to a sample that is enriched for hits.
Dicer processing: inhibitors of Dicer pre-microRNA processing, primary screen, biochemical, cat-ELCCA, chemiluminescence. cat-ELCCA pre-miR-21 Dicer processing; active compounds read high. z-score at 25 µM. 6% of 47,000 active. AID 1347074, 2019; in the data active = z-score above about 3, passing the limit was not always enough;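 note: plate controls were vehicle for no effect and no enzyme for full effect; higher signal means more uncleaved substrate so more Dicer inhibition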
* = called active by the depositor.

SMILES	Dicer processing
C=CCOC(=O)n1c(SC)nc2ccccc21	3.1*
Cc1cc(Cc2cccs2)c(=O)[nH]n1	1.4
CCCCCCN1N=C(C)C(C(=O)c2ccc(Br)cc2)C1=O (stereo not given)	-5.5
Cc1ccc(C)n1-c1sc2c(c1C(=O)NNS(=O)(=O)c1ccc(C(F)(F)F)cc1)CCCC2	-0.2
COc1ccc(C(=O)CC2(O)C(=O)N(C(C)C)c3ccccc32)cc1OC (stereo not given)	0.88
C=CCN1C(=O)C2(/C(=C(/O)c3ccccc3)C(=O)C(=O)N2CCOC)c2ccccc21 (stereo not given)	1.7
Cc1cc(C)n2c(SCc3ccc(Br)cc3)nnc2n1	1.3
Cc1cc(=O)[nH]c(SCc2cn3c(C)cccc3n2)n1	4.8*
CN(C)/C=C/C(=O)c1nn(-c2ccc(C(F)(F)F)cc2)ccc1=O	0.82
CC(=O)Oc1cccc(N2C(=O)C3C4c5ccccc5C(c5ccccc54)C3C2=O)c1 (stereo not given)	0.12
Cc1ccc(Cl)c(OCC(O)Cn2cnc3ccccc32)c1 (stereo not given)	0.51
O=C1c2ccccc2C(=O)N1CNc1ccc(Oc2ccccc2)cc1	3.8*
CCOC(=O)c1nnn(-c2nonc2N)c1CN1CCCC(C)C1 (stereo not given)	1.9
CCCCCCCc1ccc(C(=O)NC(=S)Nc2cccc(C)n2)cc1	-0.83
COc1cc(C2NC(C(=O)O)CS2)ccc1OCc1ccc(C)cc1 (stereo not given)	-0.93
Cc1cccc(C)c1N1C(=O)CSCC1=O	-2.4
O=S(=O)(NCc1csc(-c2cccs2)n1)c1cc2ccccc2s1	-1.1
CCOC(=O)C1=C(C)NC2=C(C(=O)CC(c3ccc(OC)cc3)C2)C1c1ccc(OC)cc1 (stereo not given)	1.3
CC(C)CNC(=O)Cn1cnc2c1c(=O)n(C)c(=O)n2C	0.1
O=C(O)CCCNc1n[nH]c(=O)[nH]c1=O	2.4
CCn1c[n+](CC(O)COC2CCCCC2)c2cc(C)c(C)cc21 (stereo not given)	2.1
O=C(NCc1ccc(F)cc1)c1cnn2c1NC(c1cccs1)CC2C(F)(F)F (stereo not given)	2.2
CC1N=C(SCc2c(F)cccc2Cl)N2C(C)N=C(SCc3c(F)cccc3Cl)N12 (stereo not given)	-0.41
Cc1c(S(=O)(=O)Nc2ccccc2C(=O)NCC2CC2)sc2ccc(Cl)cc12	-0.69
CCOc1ccc2c(c1)-c1c(sn(-c3ccccc3OC)c1=S)C(C)(C)N2	0.92
SMILES	Dicer processing
Cc1cc(C)cc(-c2nc(-c3ccccc3)no2)c1	4.7*
CC(C)(C)OC(=O)N[C@@H](Cc1ccccc1)C(=O)OCc1ccc(CC(=O)O)cc1	0.83
O=S(=O)(CS(=O)(=O)NCCc1ccc(Cl)cc1)NCCc1ccc(Cl)cc1	0.29
O=C1CC(Cc2ccc(Cl)cc2)C(=O)N1Cc1ccccc1 (stereo not given)	3.3*
CCOC(=O)CN(C(=O)CSc1nc(C)cc(C)c1C#N)c1ccccc1	-0.89
O=C(CSc1nc2ccccc2nc1N1CCOCC1)NC1CCCC1	2
COC(=O)C1=C(C)NC2=C(C(=O)c3ccccc32)C1c1ccc(-c2ccc(Cl)cc2)o1 (stereo not given)	3.6*
COc1ccc(C2Oc3c(OC)cccc3C3CC(c4cc(C)ccc4O)=NN32)cc1O (stereo not given)	2.6
Cc1ccccc1-c1nc2sc3c(c2c(=O)o1)CCC3	0.99
c1ccc(-c2nc(NC3CCCCC3)c3ccccc3n2)cc1	0.99
O=C(Nc1nc(-c2ccc(F)c(F)c2)cs1)Nc1ccc(Cl)cc1Cl	1.5
CC(=O)N1CSCC1C(=O)NNS(=O)(=O)c1ccc(Cl)cc1 (stereo not given)	-1.1
O=C(Nc1ccccc1)N1CCCc2ccccc21	3.2*
Cc1cc2n(n1)C(c1ccc(O)cc1O)Nc1c(C)cccc1-2 (stereo not given)	1.5
CCOc1ccc(C2C(C(=O)OC(C)C)=C(C)NC3=C2C(=O)CC(c2ccccc2)C3)cc1 (stereo not given)	2.3
O=C(Nc1ccc(F)c(Cl)c1)c1cc2nc(-c3ccco3)cc(C(F)(F)F)n2n1	-0.06
O=C1NC(=S)S/C1=C\c1ccc([N+](=O)[O-])s1	-0.38
COc1ccc(N2C(=O)C3C4C(C)=CC(C)(C3C2=O)C2C(=O)N(c3ccc(OC)cc3)C(=O)C42)cc1 (stereo not given)	0.79
Cn1c(=O)c2c(nc(NC3CCCCC3)n2CC(O)COc2ccccc2)n(C)c1=O (stereo not given)	-2.4
COc1ccc(NC(=O)CSCC(=O)O)c(N2CCOCC2)n1	1.6
CCc1ccnc(NS(=O)(=O)c2ccc(C)c(Cl)c2)c1	0.91
c1ccc2[nH]c(CN3CCN(c4ncnc5sc6c(c45)CCCC6)CC3)nc2c1	-0.71
FC(F)(F)c1ccc(N2CCC(n3cccc3)CC2)nc1	-1.1
CC(C)Sc1c(Cl)cccc1[N+](=O)[O-]	-0.36
O=C1/C(=C/c2cccs2)CS/C1=C/c1cccs1	-3
SMILES	Dicer processing
Nc1ncnc2c1nc(N=Nc1c(O)[nH]c3ccccc13)n2[C@H]1O[C@@H](CO)[C@H](O)[C@@H]1O	0.51
Cc1ccc(C2CC(C(F)(F)F)n3ncc(C(=O)O)c3N2)cc1 (stereo not given)	0.54
Cn1cnc(S(=O)(=O)Nc2ccc(N3CCCCC3)cc2)c1	-1.5
NNC(=O)Cn1nnc(-c2ccccc2C(F)(F)F)n1	0.88
CC(=O)n1c(-c2ccc(C)cc2)cc(-c2ccc(C)cc2)c(C#N)c1=O	3.4*
CC(C)C(=O)NNc1nc2c(c(=O)n(C)c(=O)n2C)n1Cc1ccc(Cl)cc1	-1.2
